Rows were chosen to be rich in hits. Some 7.4% of all compounds tested hit in one or more screens of this group.
Tau fil binding = qHTS Assay for Tau Filament Binding. Microtubule-associated protein tau (Homo sapiens), P10636. recombinant tau filaments, thioflavin S fluorescence, 15 h; filaments grown with octadecylsulfate alongside compound. Potency, µM (highest dose often 57.1 µM), for inactives: at the top dose activity change, negative = inhibition. 71,000 compounds, 2% hits;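 further: on the % scale 0 is the no-effect control and ±100 the full control effect; actives lower thioflavin S fluorescence by blocking filaments or displacing dye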
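Read-out: ThS fluorescence, 450 nm excitation/510 nm emission; lower signal marks blocked filament formation or displaced dye. Tau at 1 uM with 30 uM ODS, 10 uM ThS, 5 mM DTT, 100 mM NaCl, 10 mM HEPES pH 7.4; 15 h, 37 C.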
CRE Fsk mod = Cell signaling CRE-BLA (Fsk stim); CHO CRE-bla reporter (cAMP response element driving beta-lactamase), forskolin EC10, beta-lactamase ratio; Potency, µM (top dose mostly 38.2 µM), for the others: top-dose activity change, negative = inhibition, most hits filed as activators; 71,000 compounds, 2.5% hits; AID 662, 2007; active means well fitted activation curve with a large enough effect in the signal ratio, with a control signal flat, not every such curve was filed as active; inconclusive means small, poorly fitted or top-dose-only effect, or effect the other way, or a change in a side signal; the % refers to the signal ratio; further: % of control where 0% means no effect
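Reporter-gene assay: CHO cells with beta-lactamase behind cAMP responsive elements, co-treated with compound and EC10 NKH 477 for 3 hours at 37 degrees Celsius. Activity came from the 460/530 nm CCF4 emission ratio.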
ERK AVP inh = qHTS Assay for Inhibitors of the ERK Signaling Pathway using a Homogeneous Screening Assay | Potency, µM (titrated, usually from 57.5 µM), without a hit: at the highest dose activity, negative = inhibition, most hits filed as inhibitors | 72,000 compounds, 0.99% hits | HEK293-V1b, vasopressin-stimulated pERK AlphaScreen; further: on the % scale 0 is the no-effect control and ±100 the full control effect; nearly all actives have a fitted effect of over 55% in size
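Overnight-seeded V1b-HEK293 cells in 1% FBS got compound, then vasopressin (25 nM final, 5 min, 37C), then lysis buffer. AlphaScreen detection of phospho-ERK; activity normalized to basal and full-stimulation controls.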
HEK293 cAMP ctrl = qHTS Assay for Agonists of the Thyroid Stimulating Hormone Receptor: Activators of Intracellular cAMP Concentrations in Parental HEK 293; parental HEK293 CNG cAMP sensor, membrane potential fluorescence; Potency, µM (series often up to 57.1 µM), for the others: at the top dose activation, actives largely listed as activators; 73,000 compounds, 2.5% hits; further: % of control where 0% means no effect; nearly all actives have a fitted effect of over 55% in size
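Counterscreen for endogenous-receptor signalling: CNG-channel HEK 293 cells report cAMP rise by membrane depolarization. After 60 min dye equilibration with 100 uM RO 20-1724, compounds incubated 30 min before bottom-read fluorescence at 590 nm.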
TSHR ag = qHTS Assay for Agonists of the Thyroid Stimulating Hormone Receptor; HEK293-CNG-TSHR cells (CNG channel as cAMP sensor), membrane potential dye, cAMP; 73,000 compounds, 0.48% hits; Thyrotropin receptor (Homo sapiens), P16473; Potency, µM (top dose mostly 57.1 µM), for the others: top-dose activation, actives largely listed as activators; AID 926, 2007; active means well fitted activation curve with a large enough effect in the main read-out, with a control signal flat, not every such curve was filed as active; inconclusive means small, poorly fitted or top-dose-only effect, or a change in a side signal; inactive means no such curve, though single readings can be large or run the other way; % of control where 0% means no effect;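 further: the control signal comes from parental cells without the receptor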
Target sequence (P16473 whole entry, looked up): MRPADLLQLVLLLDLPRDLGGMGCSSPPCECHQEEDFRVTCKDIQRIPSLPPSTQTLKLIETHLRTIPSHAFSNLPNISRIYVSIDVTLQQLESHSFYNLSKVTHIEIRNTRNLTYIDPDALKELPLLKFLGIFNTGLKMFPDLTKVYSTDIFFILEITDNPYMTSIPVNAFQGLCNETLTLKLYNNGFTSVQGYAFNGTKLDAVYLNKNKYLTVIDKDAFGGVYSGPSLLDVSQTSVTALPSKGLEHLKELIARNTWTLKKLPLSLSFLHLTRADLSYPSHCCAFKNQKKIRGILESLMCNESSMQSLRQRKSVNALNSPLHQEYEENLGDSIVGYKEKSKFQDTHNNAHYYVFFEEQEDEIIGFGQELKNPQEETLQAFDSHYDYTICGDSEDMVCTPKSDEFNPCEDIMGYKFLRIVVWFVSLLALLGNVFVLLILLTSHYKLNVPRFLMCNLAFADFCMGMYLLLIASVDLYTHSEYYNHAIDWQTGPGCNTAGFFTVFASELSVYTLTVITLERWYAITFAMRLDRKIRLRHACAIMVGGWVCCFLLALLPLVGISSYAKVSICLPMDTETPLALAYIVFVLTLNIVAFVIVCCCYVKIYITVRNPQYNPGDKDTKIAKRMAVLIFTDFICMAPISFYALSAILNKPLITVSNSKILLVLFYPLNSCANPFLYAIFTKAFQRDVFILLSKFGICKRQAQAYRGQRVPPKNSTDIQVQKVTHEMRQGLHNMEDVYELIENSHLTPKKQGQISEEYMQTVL
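cAMP rise detected as CNG-channel membrane depolarization by fluorescent dye (emission 590 nm), 30 min after compound, following 60 min dye loading containing 100 uM RO 20-1724 at room temperature. Cells: TSHR/CNG HEK 293, with parental CNG HEK 293 as control.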
The depositor's hits bear a star; u = inconclusive; x = no result shown; [ ] = dose if it differs, or a comment. Unless noted, the call rests on the fitted dose curve; in most records, active means well fitted curve in the direction sought with a large enough effect; inconclusive means small, poorly fitted or top-dose-only effect, or another doubt; inactive means no such curve, though single readings can be large; an effect the other way counts as inactive or inconclusive. Potency means the concentration at half of the fitted maximal effect.

SMILES	Tau fil binding	CRE Fsk mod	ERK AVP inh	HEK293 cAMP ctrl	TSHR ag
Nc1nc(CSc2nc3ccccc3[nH]2)nc(N2CCOCC2)n1	10.6%	10µM*	-20.3%	-4.3%	3.0%
OC(CNc1nc2ccccc2s1)c1ccccc1 (configuration not stated)	9.1%	14.9%	25.1µM*	-9.4%	-5.2%
COc1ccc2nc(SCC(=O)N3CCCCCC3)c(C#N)cc2c1	1.0%	u	9.7%	23.9%	x
COc1ccc(-c2cc(C(F)(F)F)n3nc(C(=O)N4CCCCC4)cc3n2)cc1	-25.4%	12.6µM*	-5.3%	u	u
CN(Cc1ccco1)c1ncnc2ccc(-c3ccccc3Cl)cc12	13.2%	u	u	u	u
CC1CCCN(C(=O)c2cc3c(-c4ccc(Cl)cc4)nn(C)c3s2)C1 (configuration not stated)	70.2%	3.16µM*	-13.8%	10.4%	u
Cc1cccn2c(=O)c3cc(C(=O)NC(C)c4ccccc4)c(=N)n(CCCn4ccnc4)c3nc12 (configuration not stated)	1.26µM*	u	22.0%	-8.3%	-7.1%
COc1ccc(C)cc1NC(=O)c1cc2ccccc2o1	36.1%	u	-0.2%	20µM*	u
CCn1c(SCC(=O)Nc2ccccc2-c2ccccc2)nnc1-c1ccoc1C	5.6%	-3.7%	3.2%	u	u
CCn1c(=N)c(C(=O)OC)cc2c(=O)n3ccccc3nc21	7.2%	10µM*	-14.3%	u	u
COC(=O)[C@@]1(Cc2ccccc2)[C@H]2c3cc(C(=O)N4CCCC4)n(CCc4ccccn4)c3C[C@H]2CN1C(=O)c1ccccc1	5.5%	u	-4.3%	15.8µM*	u
CCN1CCN(C(=O)c2cc3c(-c4ccc(Cl)cc4)nn(C)c3s2)CC1	98.6%	u	-25.0%	15.7%	24.5%
Clc1ccc2nc(NC3=NCN(CCN4CCOCC4)CN3)nc(-c3ccccc3)c2c1	7.94µM*	u	-4.9%	u	u
CCN1CCN(C(=O)c2cc3c(=O)oc4ccc(C)cc4c3s2)CC1	5.4%	2.51µM*	10.8%	3.9%	2.1%
COc1ccc2[nH]cc(CCNc3ccnc(-c4ccccc4C(F)(F)F)n3)c2c1	-8.8%	0.9%	-12.9%	-20.8%	-3.2%
CCOC(=O)c1cnn2c(C(F)(F)F)cc(-c3ccco3)nc12	-7.6%	u	4.0%	21.6%	-10.2%
CC(C)(C)[Si](C)(C)c1c2c(nc3ccc(OCc4ccccc4)cc13)-c1cccc(=O)n1C2	-27.8%	7.94µM*	25.6%	7.5%	-2.7%
Cn1c(=O)c2c(ncn2CN2CCN(Cn3cnc4c3c(=O)n(C)c(=O)n4C)CC2)n(C)c1=O	14.6%[11.4 µM]	2.5%[7.6 µM]	-1.0%[11.5 µM]	1.2%[11.4 µM]	-3.5%[11.4 µM]
CCC1=C(C[C@H]2NCCc3ccccc32)C[C@@H]2c3cc(OC)c(OC)cc3CCN2C1	0.4%[11.4 µM]	u	1.0%[11.5 µM]	u	u
C[N+](C)(C)CC(=O)N/N=C\c1ccncc1	9.9%[11.4 µM]	1.3%[7.6 µM]	-24.2%[11.5 µM]	-3.2%[11.4 µM]	3.3%[11.4 µM]
COCCn1c(SCc2ccc(C(=O)OC)o2)nc2cc(Cl)ccc2c1=O	21.6%	5.01µM*	-1.8%	20µM*	u
O=S(=O)(c1ccc(S(=O)(=O)N(Cc2ccco2)Cc2ccccc2Cl)cc1)N1CCCC1	-1.6%	-0.3%	27.5%	15.1%	x
CN(C)c1ccc(-c2cncnc2NCc2ccccc2)cc1	-10.7%	u	25.1µM*	-22.3%	28.5%
CCN1C(=O)c2cccc3c(S(=O)(=O)Nc4ncccc4C)ccc1c23	1.2%	5.01µM*	25.1µM*	9.8%	9.9%
COc1ccccc1CNc1ccnc(-c2ccc(C(=O)N(C)C)cc2)n1	1.2%	u	-14.2%	16.9%	x
SMILES	Tau fil binding	CRE Fsk mod	ERK AVP inh	HEK293 cAMP ctrl	TSHR ag
O=C(c1ccccc1C(=O)N1CCN(c2ccc(F)cc2)CC1)N1CCN(c2ccc(F)cc2)CC1	19.4%	u	39.8µM*	11.3%	-10.5%
CCCCNc1nc(C)nc2c1nc(-c1ccccc1)n2CCCN1CCCCC1C (configuration not stated)	39.6%	9.3%	0.0%	u	u
O=C1[C@@H]2C=CC=CC2=NC(=S)N1CCN1CCC(=C(c2ccc(F)cc2)c2ccc(F)cc2)CC1	145.9%	-9.2%	-0.8%	u	u
C=COCC1CN2C(CCC(C)C2c2ccc(Br)cc2)C(=O)O1 (configuration not stated)	x	x	10.6%[11.5 µM]	u	u
CCOc1ccccc1N1CCN(S(=O)(=O)c2cccc3nsnc23)CC1	20µM*	-12.5%	u	11.8%	19.1%
COc1ccc(OC2C=CC(c3ccccc3)OC2CO)c(C(C)(C)C)c1 (configuration not stated)	x	x	29.7%[11.5 µM]	8.4%[11.4 µM]	0.4%[11.4 µM]
COc1ccccc1CNc1ncncc1-c1ccccc1CN(C)C	0.9%	1.0%	-2.3%	16.4%	9.0%
CCCn1c(-c2ccc(F)cc2)nc2c(NCC(C)(C)CN(C)C)nc(C)nc21	-7.8%	10.5%	-9.4%	25.1µM*	u
Cn1cccc1C(=O)N1CCC2(CC1)CN(Cc1cc(C(F)(F)F)cc(C(F)(F)F)c1)C2	35.9%	-15.4%	-20.1%	15.8µM*	u
CC(=O)c1c(C)nc2cc(Cl)ccc2c1N	-9.9%	10µM*	-26.6%	15.1%	4.7%
Cc1ccc(N[C@H](c2ccccc2)c2ccc3cccnc3c2O)cc1	-17.4%[11.4 µM]	7.6%[7.6 µM]	-7.9%[11.5 µM]	2.4%[11.4 µM]	4.1%[11.4 µM]
COc1ccc(NC(=O)C2CCN(c3nc(C)nc4c3CCC4)CC2)cc1	9.8%	-4.7%	7.7%	31.6µM*	u
OC1CCN(c2c3c(nc4cc(-c5cccc(F)c5)nn24)CCCC3)CC1	26.4%	3.16µM*	7.8%	1.6%	-9.9%
COCCCN1C(=O)c2ccccc2C1C(=O)NC1CCCCCC1 (configuration not stated)	13.3%	-2.3%	15.7%	u	u
CCCOc1ccccc1-c1nc2c([nH]1)c(=O)[nH]c(=O)n2C	176.5%	12.6µM*	-8.2%	-1.7%	1.4%
Nc1ncnc2c1ncn2[C@@H]1O[C@@H](C(=O)NC2CC2)[C@H](O)[C@@H]1O	12.7%	-3.7%	u	0.251µM*	u
CCOC(=O)Cc1nnc(NC(=O)C(CC)Sc2nncn2C)s1 (configuration not stated)	-7.1%	-6.2%	x	11.2%	4.3%
COc1ccccc1-c1ccc2ncnc(N(C)Cc3ccco3)c2c1	-4.0%	u	-12.7%	3.16µM*	u
COc1ccc(OC)c(NC(=O)c2cc3ccccc3o2)c1	69.7%	u	-6.1%	31.6µM*	u
COc1cc(OC)cc(-c2cc3nc4c(c(N5CCN(c6cnccn6)CC5)n3n2)CCCC4)c1	28.6%	1.58µM*	-20.6%	11.4%	x
O=c1c(O)c(-c2ccc(O)c(O)c2)oc2ccccc12	u	u	u	-6.2%	-10.1%
CCOCCN1CCN(c2c3c(nc4cc(-c5ccc(F)cc5)nn24)CCC3)CC1	21.9%	11.0%	-4.4%	-2.0%	2.6%
